Rows were chosen to be rich in hits. Some 32% of all compounds tested hit in one or more screens of this group.
CYP2C19 act: cytochrome P450 2C19 (human) activation. P33261. recombinant CYP2C19, luciferin-H EGE luminescence; active compounds read high; 0 = fully inhibited enzyme, 1 = untreated enzyme. activation factor at 5 µM. 96,000 tested, under 10 active;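 active = activation factor of at least 2 at 5 µM in the primary screen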
PostGolgi yeast: growth inhibition of a yeast mutant, post-Golgi transport screen; AID 739; inhibition, % at 10 µM; hit rate 0.9% among 98,000; post-Golgi transport phenotypic cell assay;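 note: yeast cells grown in 1536-well plates; yeast grown about 18 h at 30C before absorbance read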
PostGolgi ctrl: inhibits growth of the yeast control strain; efflux-deficient yeast background strain, growth absorbance A615, 16 h; inhibition, % at 10 µM; hit rate 5% among 98,000
CYP2C19 inhib: inhibitors of human CYP2C19. inhibition, % at 5 µM. CYP2C19 Supersomes, luciferin-H EGE luminescence, 30 min. hit rate 21% among 96,000. AID 778. P33261;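 active = CYP2C19 inhibition above a set limit at 5 µM in the primary screen, cut at about 50% in these data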
CYP2C9 act: CYP2C9 (human) activation; P11712; activation factor at 5 µM; AID 1024; hit rate 1.4% among 96,000; recombinant CYP2C9, luciferin-H conversion, luminescence; active compounds read high; factor 1 = untreated enzyme, 0 = blocked;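 active = activation factor of 2 or more for CYP2C9 at a 5 µM dose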
Target sequence (P11712 whole entry, looked up): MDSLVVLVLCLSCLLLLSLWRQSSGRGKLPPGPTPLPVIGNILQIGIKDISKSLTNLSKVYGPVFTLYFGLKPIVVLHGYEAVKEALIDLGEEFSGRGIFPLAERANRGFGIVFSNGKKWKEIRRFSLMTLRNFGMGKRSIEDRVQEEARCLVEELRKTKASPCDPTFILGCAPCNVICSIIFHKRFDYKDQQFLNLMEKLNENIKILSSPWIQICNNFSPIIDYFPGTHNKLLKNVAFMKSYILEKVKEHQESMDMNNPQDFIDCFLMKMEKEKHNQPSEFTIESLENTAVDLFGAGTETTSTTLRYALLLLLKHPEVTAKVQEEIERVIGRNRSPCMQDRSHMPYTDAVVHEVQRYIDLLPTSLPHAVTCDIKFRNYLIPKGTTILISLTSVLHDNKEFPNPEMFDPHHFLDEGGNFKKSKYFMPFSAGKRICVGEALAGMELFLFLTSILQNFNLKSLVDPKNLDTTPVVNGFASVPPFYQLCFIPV
CYP2C9 inhib: blocks human cytochrome P450 2C9; CYP2C9 Supersomes, luciferin-H conversion, luminescence; inhibition, % at 5 µM; hit rate 20% among 96,000; AID 777;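 active = blocking of liver enzyme CYP2C9 beyond about 50% at 5 µM, limit read from the data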
Numbers stand for hits; . = inactive; / = not tested or not shown. Cut-off read from the data, not from the text of the source, unless noted: active = inhibition above about 30%; inactive = the rest.

SMILES	CYP2C19 act	PostGolgi yeast	PostGolgi ctrl	CYP2C19 inhib	CYP2C9 act	CYP2C9 inhib
O=C(c1oc2ccccc2c1CSCc1ccccc1)N1CCN(c2ncccn2)CC1	.	.	.	62	.	80
CCn1c(Cn2nnc(-c3ccccc3)n2)nnc1SCC(=O)Nc1cccc(C(C)=O)c1	.	.	.	70	.	.
O=C1CCCN1CCCn1cnc2c([nH]c3ccc(F)cc32)c1=O	.	.	.	.	.	.
O=C(c1ccc2nc(N3CCOCC3)sc2c1)N1CCCC1	.	.	.	.	.	.
O=C(OCn1nnc2ccccc2c1=O)C1CCN(S(=O)(=O)c2cccs2)CC1	/	.	.	/	/	/
COc1ccc(CC(NC(C)=O)C(=O)N2CCN(C(=O)N(C(C)C)C(C)C)CC2)cc1 (stereo unspecified)	.	.	.	.	.	.
CN(CCNC(=O)C1CCN(S(=O)(=O)N2CCOCC2)CC1)CCc1ccccc1	.	.	.	.	.	.
COC(=O)CC1=C(C(=O)OC)C(c2cc(OC)c(OC)cc2OC)C(C#N)=C(N)O1 (stereo unspecified)	.	.	.	.	.	.
Cc1ccn2c(C(=O)CSc3ccc(Cl)cc3)c(C)nc2c1	.	.	.	.	.	.
CCCCSc1nnc2c(n1)[nH]c1ccccc12	.	.	.	.	.	.
O=C(OCCOc1ccccc1Cl)c1ccc(-n2cnnn2)cc1	.	.	.	.	.	.
O=C(CSc1nc2ccccc2c(=O)n1CCC(=O)N1CCCCC1)NCc1ccccc1	/	.	.	/	/	/
CS(=O)(=O)Nc1ccccc1C(=O)N1CCN(c2ccccc2)CC1	.	.	.	71.0	.	.
O=C(c1cc2n(n1)C(C(F)(F)F)CC(c1ccco1)N2)N1CCc2ccccc2C1 (stereo unspecified)	.	.	.	.	.	.
O=C(Nc1ccccc1C(=O)NCc1ccc(Cl)cc1)c1ccco1	.	.	.	.	.	57.7
O=C(CN1CCN(CC(=O)c2ccc(F)cc2)CC1)Nc1ccccc1Cl	.	.	.	.	.	.
O=C(c1ccc(S(=O)(=O)N2CCCC2)cc1)N1CCN(Cc2ccc3c(c2)OCO3)CC1	.	.	.	.	.	63
COc1ccc(-c2csc(N(CCc3ccccc3)C(=O)COc3ccccc3)n2)cc1	.	.	.	.	.	91.6
O=C(O)COc1ccc(/C=N/NC(=O)C2CCCN2S(=O)(=O)c2ccc(Cl)cc2)cc1 (stereo unspecified)	.	.	.	.	.	.
CSc1nc(N)nc(SCC(=O)CC(=O)OC(C)C)c1C#N	.	.	.	.	.	.
CC1CCN(C(=S)NC(=O)C2CCCCC2)CC1	.	.	.	.	.	.
Cc1cc(C)n(C(=O)CNC(=O)COc2ccccc2)n1	.	.	.	.	2	.
CCOC(=O)C1=C(C)NC(SC(C)=O)=NC1c1ccc(OC(C)=O)c(OC)c1 (stereo unspecified)	.	.	.	90	.	62
CCn1cc(C(=O)N2CCOCC2)c(=O)c2cc(S(=O)(=O)N(C)C)ccc21	.	.	.	.	.	.
COc1ccc([N+](=O)[O-])cc1NC(=O)CSc1ccccc1	.	.	.	93	.	.
SMILES	CYP2C19 act	PostGolgi yeast	PostGolgi ctrl	CYP2C19 inhib	CYP2C9 act	CYP2C9 inhib
O=S(=O)(NCc1ccccc1)c1cnc[nH]1	.	.	.	62	.	95
C=C(C)Cn1c(SCC(=O)O)nc2c1c(=O)[nH]c(=O)n2C	.	.	.	.	.	.
Cc1nc(NCc2ccco2)[nH]c(=O)c1CCC(C)C	.	.	.	57.1	.	.
Cc1cc(C)c(NC(=O)/C=C\C(=O)O)c([N+](=O)[O-])c1	.	.	.	.	.	.
COc1ccc(C2(O)CC3CCC(C2)N3c2cc(C)nc(-c3ccccc3)n2)cc1 (stereo unspecified)	.	.	.	53	.	93
CC1=C(C(=O)OC(C)C)C(c2c[nH]c3ccccc23)n2ncnc2N1 (stereo unspecified)	.	.	.	61	.	.
Cc1ccc(C)n1-n1c(C)nc2scc(-c3cccs3)c2c1=O	.	.	.	79	.	71
Cc1nn(-c2ccccc2)c2c1C(c1ccc(F)cc1F)C(C#N)=C(N)O2 (stereo unspecified)	.	.	.	68	.	82
O=C1CC(SC(=Nc2ccccc2)Nc2ccccc2)C(=O)N1c1cccc2ccccc12 (stereo unspecified)	.	.	.	.	.	.
Cc1ccc(C)c(Cn2nnc3c(=O)[nH]c(C4CCN(C(=O)c5cccs5)CC4)nc32)c1	.	.	.	51.0	.	87.6
CCOC(=O)c1c(C)oc2ccc(OCC(N)=O)cc12	.	.	.	.	.	.
COc1ccc(N2CCN(c3nc(NC(C)(C)C)nc(N4CCCCC4)n3)CC2)cc1	.	.	.	.	.	.
CCOC(=O)c1c(C)[nH]c(C)c1C(=O)COC(=O)CNC(=O)c1ccc(OCC)cc1	.	.	.	53	.	.
COc1ccc(-n2nc(C(=O)N3CCN(Cc4ccc5c(c4)OCO5)CC3)c3ccccc3c2=O)cc1	.	.	.	.	.	74
O=C(Oc1oc(-c2ccco2)nc1C=Nc1ccc(Cl)cc1)c1ccco1	.	.	.	.	.	.
COC(=O)Nc1sc2c(c1C(=O)N1CCOCC1)CCC(C)C2 (stereo unspecified)	.	.	.	.	.	.
Cc1c(OCc2nn[nH]n2)ccc2c(-c3ccccc3)cc(=O)oc12	.	.	.	95.3	.	98.3
COC(=O)C1=C(C)OC(N)=C(C#N)C1C1CCCCC1 (stereo unspecified)	.	.	.	78	.	54
CCOc1ccc(CCNC(=O)C2CCCN(C(=O)N(C)C)C2)cc1OCC (stereo unspecified)	/	.	.	/	/	/
CCOC(=O)C1=C(C)Nc2ncnn2C1c1cccnc1 (stereo unspecified)	.	.	.	.	.	.
CCOc1ccccc1NC(=O)N1CCCC1C(=O)Nc1ccc(-n2cnnn2)c(C)c1 (stereo unspecified)	.	.	.	70	.	79
O=C(NCc1ccccc1)c1ccc(-c2ccc(F)cc2)o1	.	.	31.2	54.9	.	55.5
C=CCNC(=O)NC(=S)c1ccccc1	.	.	.	.	.	.
COC(=O)c1ccc(CSc2nc3ccccc3c(=O)n2-c2ccc(OC)c(OC)c2)o1	.	.	.	94.3	.	95.8
CCOC(=O)CSc1nnc(Cn2c(=O)sc3ccccc32)n1-c1ccccc1C	/	.	.	/	/	/
c1cc(-c2nc3cc(Cc4ccc5oc(-c6ccncc6)nc5c4)ccc3o2)ccn1	.	/	/	.	.	51
Cc1ccc2nc(NC(=O)COC(=O)c3ccco3)sc2c1	.	.	.	.	.	.

Bioassay records deposited in PubChem BioAssay by several laboratories.
